Screens as filed in PubChem.
VP16 counter: counter-screen for ROR gamma inhibitors: Gal4-VP16 reporter; Drosophila S2 Gal4-VP16 UAS-luciferase, luminescence, 20 h; Potency, µM (top dose mostly 53.6 µM), most hits filed as inhibitors; 310,000 tested, 3.5% active; AID 2546;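 also: Gal4-VP16 expression switched on by copper sulfate through the metallothionein promoter; nearly all actives have a fitted effect of over 50% in size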
Sfp inh: Sfp phosphopantetheinyl transferase inhibition. Biochemical Sfp PPTase activity, qHTS. Potency, µM, actives largely listed as inhibitors. 310,000 tested, 3.5% active. AID 1490;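 also: the enzyme is Sfp with the accession as filed and its product quenches rhodamine fluorescence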
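Buffer: 50 mM Hepes-Na pH 7.6, 10 mM MgCl2, 0.01% Nonidet P-40, 0.01% BSA. Enzyme 15 nM, pre-exposed to compound 15 min; substrates then added and fluorescence change tracked over 30 min.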
ALDH1A1 inh: blocks purified human ALDH1A1 activity; P00352; Purified ALDH1A1, NADH fluorescence, propionaldehyde substrate; Potency, µM (top dose mostly 75.3 µM), usual class: inhibitors; 220,000 tested, 7.3% active; AID 1030; active = well fitted inhibition curve with a large enough effect, not every such curve was filed as active; inconclusive = small, poorly fitted or top-dose-only effect, or another doubt; inactive = no such curve, though single readings can be large or run the other way
Target sequence (P00352 whole entry, looked up): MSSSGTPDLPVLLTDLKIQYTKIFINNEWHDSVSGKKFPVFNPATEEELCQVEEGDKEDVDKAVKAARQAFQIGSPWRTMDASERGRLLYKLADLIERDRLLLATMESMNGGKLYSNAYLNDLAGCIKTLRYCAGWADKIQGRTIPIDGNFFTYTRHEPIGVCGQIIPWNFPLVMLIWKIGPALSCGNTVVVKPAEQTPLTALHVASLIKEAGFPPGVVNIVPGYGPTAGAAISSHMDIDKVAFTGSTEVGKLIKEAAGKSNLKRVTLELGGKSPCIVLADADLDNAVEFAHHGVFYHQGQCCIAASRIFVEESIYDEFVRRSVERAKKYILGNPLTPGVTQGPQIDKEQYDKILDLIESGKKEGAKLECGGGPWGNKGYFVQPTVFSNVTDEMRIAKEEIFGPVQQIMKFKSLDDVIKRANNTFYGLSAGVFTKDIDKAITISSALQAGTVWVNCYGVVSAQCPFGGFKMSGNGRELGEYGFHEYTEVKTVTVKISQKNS
PLK1 PBD inh: PLK1 (human) polo-box domain binding inhibition; P53350; Plk1 PBD binding of FITC phosphopeptide, fluorescence polarization; Potency, µM, hits mostly inhibitors; 360,000 tested, 2.8% active; AID 720504; also: series mostly up to about 57 µM; nearly all actives have a fitted effect of over 65% in size
RORg inh: ROR gamma (mouse) transcription inhibition; Potency, µM (top dose mostly 53.6 µM), actives largely listed as inhibitors; Drosophila S2 Gal4-RORgamma UAS-luciferase reporter, 20 h; 310,000 tested, 5.4% active; P51450; also: nearly all actives have a fitted effect of over 60% in size
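Stable Schneider cell line, Gal4 DNA-binding domain fused to ROR gamma, UAS-luciferase. Cmpd 1 hr RT → CuSO4 700 uM final → 20 hr RT → luciferase reagent 10 min → luminescence.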
Large screens that a line does not name were inactive. Most compounds without a hit are left out; they make up all but 12% or so of the library. Unless noted, calls follow the shape of the dose curve; as a rule, active = well fitted curve in the direction sought with a large enough effect; inconclusive = small, poorly fitted or top-dose-only effect, or another doubt; inactive = no such curve, though single readings can be large; an effect the other way counts as inactive or inconclusive.

CCN(CC)C(=O)CSc1nc(-c2cccs2)cc(-c2cccs2)c1C#N	Sfp inh 7.9µM, ALDH1A1 inh inconclusive, PLK1 PBD inh 12µM
Cn1c(SCCC#N)nnc1-c1ccc(F)cc1	none (no result: PLK1 PBD inh)
CC1CCC(C(C)C)C(OC(=O)C[n+]2cc(-c3ccc(Cl)cc3)n3c2CCC3)C1 (stereo not drawn)	VP16 counter inconclusive (no result: ALDH1A1 inh)
O=C(O)CSc1nc2ccccc2s1	none
Cc1cccn2c(=O)c(C=O)c(Cl)nc12	VP16 counter inconclusive, RORg inh 14µM (no result: ALDH1A1 inh)
COCCN(Cc1ccccc1)C(=O)c1cccc(S(=O)(=O)N2CCN(Cc3ccccc3)CC2)c1	none (no result: VP16 counter, Sfp inh, ALDH1A1 inh, RORg inh)
CCOCCOCC	none (no result: Sfp inh, PLK1 PBD inh)
CCSc1nc2ccccc2n1C(=O)/C=C\c1ccc(OC)c(OC)c1	VP16 counter 10µM, Sfp inh 50µM, RORg inh 10µM
COc1ccc(CCNC(=O)c2sc(=S)n(C)c2N)cc1	Sfp inh inconclusive
COc1cccc(-c2nnc(NC(=O)C3CCCCC3)o2)c1	VP16 counter 11.2µM, RORg inh 3.55µM
Cc1cc(C)cc([N+](=O)[O-])c1	none (no result: Sfp inh, PLK1 PBD inh)
CCNC(=S)NNC(=O)c1cc(-c2ccccc2C)nc2ccccc12	ALDH1A1 inh inconclusive, RORg inh 0.56µM
COc1ccc(NC(=O)C[C@H]2C(=O)N(CCc3ccccc3)C[C@@H]2Cc2ccccc2)cc1	none (no result: VP16 counter, Sfp inh, ALDH1A1 inh, RORg inh)
Cc1cc(/C=N/O)c(C)n1-c1cccc(Cl)c1	ALDH1A1 inh 14.1µM
CCOc1ccc(N(CC(=O)NCc2ccco2)S(C)(=O)=O)cc1	Sfp inh 56µM
CCN(c1ccccc1)c1nc(Cl)nc2c1cnn2C	none (no result: VP16 counter, Sfp inh, ALDH1A1 inh, RORg inh)
CCCCNC(=O)C1(C)CCCCCN1Cc1cccc2c(OC)cc(C(=O)OCC)cc12 (stereo not drawn)	none (no result: VP16 counter, Sfp inh, ALDH1A1 inh, RORg inh)
Cc1ccc(C)c(S(=O)(=O)N2CCN(CC(=O)N3CCc4ccccc4C3)CC2)c1	Sfp inh 56µM, ALDH1A1 inh 18µM
COc1cccc(/C=C/C2=CC3(C)CC2(C)C(c2cccc(OC)c2)CC3=O)c1 (stereo not drawn)	none (no result: PLK1 PBD inh)
Cc1nnc(NC(=O)c2cc3ccccc3o2)s1	RORg inh inconclusive (no result: ALDH1A1 inh)
O=C(Nc1ccccc1Cl)c1cc(C2CCCCN2C(=O)c2cccs2)on1 (stereo not drawn)	none (no result: VP16 counter, Sfp inh, ALDH1A1 inh, RORg inh)
CCC1NC(=S)N(C2CCCCC2)C1=O (stereo not drawn)	VP16 counter inconclusive, ALDH1A1 inh inconclusive, RORg inh 11.2µM
COC(=O)c1cccc(-c2ccc(/C=N/N3C(=O)C4C5C=CC(C6CC56)C4C3=O)o2)c1 (stereo not drawn)	ALDH1A1 inh 14µM
O=C(Nc1ccc(F)cc1F)c1csc(-c2ccncc2)n1	none
CCCC(=O)NC(=S)Nc1cccc(NC(=O)c2ccc(Cl)cc2Cl)c1	VP16 counter inconclusive, PLK1 PBD inh 27µM, RORg inh 10µM
COC(=O)[C@]1(C)CCC[C@@]2(C)C3CC[C@@]4(C)C[C@]3(CCC21)CC(=O)N4 (stereo partly drawn)	none (no result: VP16 counter, Sfp inh, ALDH1A1 inh, RORg inh)
Cc1cc(Cl)ccc1C(=O)C1CCCN(C(=O)c2ccc3ncccc3c2)C1 (stereo not drawn)	none
Cc1ccc(C(C)NC(=S)NCc2ccc(F)cc2)c(C)c1 (stereo not drawn)	VP16 counter 4.5µM, RORg inh 2.5µM (no result: ALDH1A1 inh)
COc1ccc2c(c1)c[n+](C)c1c3cc(OC)c(OC)cc3ccc21	PLK1 PBD inh 12µM (no result: VP16 counter, Sfp inh, ALDH1A1 inh, RORg inh)
Cn1nnnc1SCC(=O)Nc1nc(-c2ccccc2)c(-c2ccccc2)o1	VP16 counter inconclusive, ALDH1A1 inh inconclusive, RORg inh 10µM
COC(=O)Cn1c(CN2CCc3ccccc3C2)nc2c1c(=O)n(C)c(=O)n2C	VP16 counter 5.6µM
COc1ccccc1CCn1c(=O)c(-c2cccc(Cl)c2)nc2cncnc21	none (no result: PLK1 PBD inh)
C/C(=N\NC(=O)c1ccc(Cl)cc1)c1ccc(N2CCOCC2)cc1	none
N#CCC(=N)N1CCN(c2ccc(Cl)cc2)CC1	none
CN(C)C(=S)NC(=NCc1ccc([N+](=O)[O-])cc1)c1ccccc1	RORg inh 20µM (no result: ALDH1A1 inh)
Oc1c(C(O)(c2ccccc2)c2ccc3ccccc3c2O)ccc2ccccc12	none (no result: VP16 counter, Sfp inh, PLK1 PBD inh, RORg inh)
CNC(=O)[C@H](Cc1c[nH]c2ccccc12)NC(=O)[C@@H](CC(=O)NO)CC(C)C	none (no result: PLK1 PBD inh)
Cc1ccc2c(C)c(C(=O)N3CCN(Cc4ccc5c(c4)OCO5)CC3)oc2c1C	Sfp inh 79µM, RORg inh inconclusive (no result: ALDH1A1 inh)
CN1C(=O)/C(=N\OC(=O)c2cccc3ccccc23)c2ccccc21	VP16 counter 11.2µM, ALDH1A1 inh 14.1µM, PLK1 PBD inh inconclusive, RORg inh inconclusive
